From PubChem BioAssay (Tox21)
Records with an inconclusive call do not appear. The source made the active and inactive calls. Unless noted, calls follow the shape of the dose curve; as a rule, active = well fitted curve in the direction sought with a large enough effect in the repeat runs; inconclusive = weak or mixed curves; inactive = no such curve, though single readings can be large; an effect the other way counts as inactive or inconclusive.

What was measured:
[1] = qHTS assay to identify small molecule agonists of the peroxisome proliferator-activated receptor delta (PPARd) signaling pathway - cell viability counter screen (AID 743211); also: nearly all actives have a fitted effect of over 55% in size; also: potency is read from the fitted curve at half-maximal effect
In short: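 PPARd-bla HEK293H cells (3000/well) were pre-incubated 5 h at 37 C, then exposed to compound for 17 h at 37 C. After 2 h with LiveBLAzer substrate, CellTiter-Glo was added to the same wells; luminescence read after 30 min at room temperature.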

[2] = biological target: Peroxisome proliferator-activated receptor delta (Homo sapiens) (UniProt Q03181); test: qHTS assay to identify small molecule agonists of the peroxisome proliferator-activated receptor delta (PPARd) signaling pathway (AID 743212; calls by dose curve; also: % is scaled to controls: 0 for no effect and ±100 for the full control effect)
Sequence of Peroxisome proliferator-activated receptor delta (Homo sapiens) (Q03181 whole entry, looked up): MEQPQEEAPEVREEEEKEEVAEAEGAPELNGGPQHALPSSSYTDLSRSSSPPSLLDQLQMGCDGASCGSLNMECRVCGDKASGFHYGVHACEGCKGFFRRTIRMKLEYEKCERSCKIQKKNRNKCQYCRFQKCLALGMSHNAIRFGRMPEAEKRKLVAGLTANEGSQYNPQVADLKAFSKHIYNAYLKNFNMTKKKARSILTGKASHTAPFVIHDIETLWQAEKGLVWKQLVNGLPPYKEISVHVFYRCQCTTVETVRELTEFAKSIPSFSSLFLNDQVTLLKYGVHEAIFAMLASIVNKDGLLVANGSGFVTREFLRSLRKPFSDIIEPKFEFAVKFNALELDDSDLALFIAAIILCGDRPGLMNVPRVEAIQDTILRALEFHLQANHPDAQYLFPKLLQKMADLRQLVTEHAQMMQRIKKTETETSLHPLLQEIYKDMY
In short: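 Quantitative high-throughput agonist screen in a HEK293H beta-lactamase reporter line under UAS control. Compounds in DMSO, at 37 C. Fluorescence read after 2 h with FRET substrate at room temperature.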

[3] = qHTS assay to identify small molecule antagonists of the peroxisome proliferator-activated receptor delta (PPARd) signaling pathway - cell viability counter screen (AID 743213); also: % is scaled to controls: 0 for no effect and ±100 for the full control effect; nearly all actives have a fitted effect of over 50% in size
In short: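 PPARd-bla HEK293H cells (3000/well) got compound plus 300 nM L165041 agonist for 17 h at 37 C. Viability in the same wells came from CellTiter-Glo luminescence after 30 min at room temperature.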

[4] = biological target: Peroxisome proliferator-activated receptor delta (Homo sapiens) (UniProt Q03181); test: qHTS assay to identify small molecule antagonists of the peroxisome proliferator-activated receptor delta (PPARd) signaling pathway (AID 743215; active = well fitted inhibition curve with a large enough effect in the signal ratio in the repeat runs, not every such curve was filed as active; the % refers to the signal ratio;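 also: cells stimulated with agonist L165041 at 300 nM final during compound exposure; series mostly up to about 62 µM; % is scaled to controls: 0 for no effect and ±100 for the full control effect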)
In short: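 Antagonist-mode beta-lactamase reporter screen: HEK293H cells with UAS-bla under PPARd control, stimulated by 300 nM L165041 (final) alongside test compound for 17 h at 37 C, then FRET fluorescence after 2 h substrate incubation.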

[5] = qHTS assay to identify small molecule agonists of the farnesoid-X-receptor (FXR) signaling pathway - cell viability counter screen (AID 743218); also: % is scaled to controls: 0 for no effect and ±100 for the full control effect; nearly all actives have a fitted effect of over 45% in size
In short: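 In GeneBLAzer FXR-UAS-bla HEK 293T cells, compounds act for 16 h at 37 C. Cell viability is then scored in the reporter wells by CellTiter-Glo, 30 min at RT, luminescence.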

[6] = qHTS assay to identify small molecule antagonists of the farnesoid-X-receptor (FXR) signaling pathway - cell viability counter screen (AID 743221; active = well fitted cell-killing curve with a large enough effect in the repeat runs, not every such curve was filed as active; also: % is scaled to controls: 0 for no effect and ±100 for the full control effect; nearly all actives have a fitted effect of over 50% in size)
In short: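 GeneBLAzer FXR-UAS-bla HEK 293T cells, compound plus chenodeoxycholic acid (50 uM final), 16 h at 37 C. CellTiter-Glo added to the same wells after the beta-lactamase read; luminescence read after 30 min at room temperature as viability.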

[7] = biological target: Vitamin D3 receptor (Homo sapiens) (UniProt P11473); test: qHTS assay to identify small molecule agonists of the vitamin D receptor (VDR) signaling pathway (AID 743222; calls by dose curve; also: % is scaled to controls: 0 for no effect and ±100 for the full control effect)
Sequence of Vitamin D3 receptor (Homo sapiens) (P11473 whole entry, looked up): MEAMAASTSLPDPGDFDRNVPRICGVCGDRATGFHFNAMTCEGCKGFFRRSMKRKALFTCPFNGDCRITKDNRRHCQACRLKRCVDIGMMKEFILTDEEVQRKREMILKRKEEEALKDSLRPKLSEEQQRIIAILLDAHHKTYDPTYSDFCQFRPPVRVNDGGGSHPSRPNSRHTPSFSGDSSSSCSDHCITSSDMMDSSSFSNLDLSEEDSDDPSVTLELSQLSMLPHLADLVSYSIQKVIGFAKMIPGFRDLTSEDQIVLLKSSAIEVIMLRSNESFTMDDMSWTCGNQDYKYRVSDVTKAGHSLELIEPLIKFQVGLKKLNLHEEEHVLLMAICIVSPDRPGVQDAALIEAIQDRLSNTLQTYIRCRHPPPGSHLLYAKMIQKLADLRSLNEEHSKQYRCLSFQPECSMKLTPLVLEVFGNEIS
In short: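 Agonist activity measured in VDR-bla reporter cells. Exposure 16 h, 37C, 5% CO2; detection by B/G FRET substrate, 2 h RT.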

[8] = biological target: Vitamin D3 receptor (Homo sapiens) (UniProt P11473); test: qHTS assay to identify small molecule antagonists of the vitamin D receptor (VDR) signaling pathway (AID 743223; active = well fitted inhibition curve with a large enough effect in the signal ratio in the repeat runs, not every such curve was filed as active; the % refers to the signal ratio; also: % is scaled to controls: 0 for no effect and ±100 for the full control effect)
In short: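 VDR-bla cells were treated with compound plus 3 nM final 1alpha,25-dihydroxyvitamin D3 for 16 h at 37C. Beta-lactamase reporter read by B/G FRET substrate fluorescence after 2 h at room temperature. qHTS format.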

[9] = qHTS assay to identify small molecule agonists of the vitamin D receptor (VDR) signaling pathway - cell viability counter screen (AID 743224); also: nearly all actives have a fitted effect of over 50% in size; also: potency is read from the fitted curve at half-maximal effect
In short: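 VDR-bla cell line, quantitative HTS format; 16 h compound incubation (37C, 5% CO2); ATP-based CellTiter-Glo luminescence measured in the reporter assay wells.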

[10] = qHTS assay to identify small molecule antagonists of the vitamin D receptor (VDR) signaling pathway - cell viability counter screen (AID 743225); also: nearly all actives have a fitted effect of over 50% in size; also: potency is read from the fitted curve at half-maximal effect
In short: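 VDR-UAS-bla HEK 293T cells were plated and incubated 4 h at 37C, then dosed with compound plus 3 nM (final) 1-alpha,25-dihydroxyvitamin D3 for 16 h. After the 2 h beta-lactamase read, viability in the same wells was read as CellTiter-Glo luminescence after 30 min at room temperature.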

[11] = qHTS assay to identify small molecule agonists of the NFkB signaling pathway - cell viability counter screen (AID 1159515; calls by dose curve; also: series mostly up to about 61 µM; % is scaled to controls: 0 for no effect and ±100 for the full control effect; nearly all actives have a fitted effect of over 55% in size)
In short: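 Viability in NFkB-bla ME-180 cells was measured by CellTiter-Glo luminescence, 30 min room temperature, in wells already treated 5 hr with compounds and read for reporter FRET.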

[12] = qHTS assay to identify small molecule agonists of the endoplasmic reticulum stress response signaling pathway (AID 1159516; active = well fitted activation curve with a large enough effect in the signal ratio in the repeat runs, not every such curve was filed as active; the % refers to the signal ratio; also: % is scaled to controls: 0 for no effect and ±100 for the full control effect)
In short: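 ER stress element reporter (bla) in HeLa. 1,500 cells/well, overnight attachment; 5 hr compound; 2 hr RT substrate; dual-emission fluorescence.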

[13] = qHTS assay to identify small molecule antagonists of the retinoid-related orphan receptor gamma (ROR-gamma) signaling pathway - cell viability counter screen (AID 1159520)
In short: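 Tet-on ROR gamma CHO cells were given compounds for 2 hr, then doxycycline hyclate at 1 uM final, and incubated 16 hr at 37 C. Viability was measured as ATP content by CellTiter-Glo luminescence.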

[14] = biological target: Nuclear receptor ROR-gamma (Homo sapiens) (UniProt P51449); test: qHTS assay to identify small molecule antagonists of the retinoid-related orphan receptor gamma (ROR-gamma) signaling pathway (AID 1159521)
In short: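 Tet-on ROR-gamma CHO cells with ROR response element-luciferase reporter; compounds added 2 hr before 1 uM doxycycline induction, then 16 hr at 37 C. Antagonism scored as decreased ONE-Glo luminescence.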

[15] = qHTS assay to identify small molecule agonists of the AP-1 signaling pathway - cell viability counter screen (AID 1159525; calls by dose curve; also: nearly all actives have a fitted effect of over 55% in size)
In short: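 AP-1-bla ME-180 cells in Opti-MEM with 0.5% dialyzed FBS, compound exposure 5 h at 37 C in 15-point titration. Viability read in the same wells as ATP content by CellTiter-Glo luminescence, normalised to tetra-n-octylammonium bromide and DMSO controls.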

[16] = biological target: Bile acid receptor (Homo sapiens) (UniProt Q96RI1); test: qHTS assay to identify small molecule antagonists of the farnesoid-X-receptor (FXR) signaling pathway (AID 743217; active = well fitted inhibition curve with a large enough effect in the signal ratio in the repeat runs, not every such curve was filed as active; the % refers to the signal ratio; also: % is scaled to controls: 0 for no effect and ±100 for the full control effect)
Sequence of Bile acid receptor (Homo sapiens) (Q96RI1 whole entry, looked up): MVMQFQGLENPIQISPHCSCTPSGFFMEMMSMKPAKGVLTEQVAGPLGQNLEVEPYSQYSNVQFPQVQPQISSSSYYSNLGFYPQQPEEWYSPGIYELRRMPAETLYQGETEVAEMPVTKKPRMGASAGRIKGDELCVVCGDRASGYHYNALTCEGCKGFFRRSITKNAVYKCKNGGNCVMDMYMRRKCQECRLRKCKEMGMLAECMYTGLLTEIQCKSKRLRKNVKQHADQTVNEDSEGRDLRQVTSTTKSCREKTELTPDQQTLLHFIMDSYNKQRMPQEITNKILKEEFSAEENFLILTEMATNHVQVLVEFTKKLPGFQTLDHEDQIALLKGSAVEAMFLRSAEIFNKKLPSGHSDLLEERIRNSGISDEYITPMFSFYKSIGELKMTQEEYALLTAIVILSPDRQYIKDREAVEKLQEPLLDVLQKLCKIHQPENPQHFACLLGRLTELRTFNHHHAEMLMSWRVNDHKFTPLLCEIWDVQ
In short: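 Beta-lactamase reporter under UAS control in HEK 293T cells; compound exposure 16 h at 37 °C in the presence of chenodeoxycholic acid (50 uM final); signal from B/G FRET substrate after 2 h at room temperature.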

[17] = biological target: Bile acid receptor (Homo sapiens) (UniProt Q96RI1); test: qHTS assay to identify small molecule agonists of the farnesoid-X-receptor (FXR) signaling pathway (AID 743220; active = well fitted activation curve with a large enough effect in the signal ratio in the repeat runs, not every such curve was filed as active; the % refers to the signal ratio; also: % is scaled to controls: 0 for no effect and ±100 for the full control effect)
In short: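 Beta-lactamase reporter under UAS control in GeneBLAzer FXR HEK 293T cells (5000/well) measured with LiveBLAzer FRET substrate after 2 h at room temperature. Compound exposure lasted 16 h at 37C.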

[18] = qHTS assay to identify small molecule agonists of the endoplasmic reticulum stress response signaling pathway - cell viability counter screen (AID 1159517; calls by dose curve)
In short: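 Counter-screen wells were identical to the reporter wells. Cells were plated at 1,500 per well and dosed for 5 hr, then read for luminescence 30 min after CellTiter-Glo addition.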

[19] = qHTS assay to identify small molecule agonists of the AP-1 signaling pathway (AID 1159526; calls by dose curve; also: % is scaled to controls: 0 for no effect and ±100 for the full control effect)

CN1CCC[C@@H]1Cc1c[nH]c2ccc(CCS(=O)(=O)c3ccccc3)cc12
inactive: Potency [1] | outcome [2] | Potency [3] | outcome [4] | Potency [5] | outcome [6] | outcome [7] | outcome [8] | Potency [9] | Potency [10] | outcome [11] | outcome [12] | Potency [13] | Potency [14] | outcome [15]

O=C(C(Cl)Cl)N1CCOC12CCCCC2
inactive: Potency [1] | outcome [2] | Potency [3] | outcome [16] | Potency [5] | outcome [17] | outcome [6] | outcome [7] | outcome [8] | Potency [9] | Potency [10] | outcome [11] | outcome [12] | outcome [18] | Potency [13] | outcome [15] | Potency [19]

CCC/C=C/CO
inactive: Potency [1] | outcome [2] | Potency [3] | Potency [5] | outcome [17] | outcome [6] | outcome [8] | Potency [9] | Potency [10] | outcome [11] | outcome [12] | Potency [13] | Potency [19]

C/C(=N\O)[C@@H](C)NCC(C)(C)CN[C@H](C)/C(C)=N/O
inactive: Potency [1] | outcome [2] | Potency [3] | Potency [5] | outcome [6] | outcome [8] | Potency [9] | Potency [10] | outcome [11] | outcome [18] | Potency [13] | Potency [14] | Potency [19]

Cc1nc(N)nc(N)c1-c1ccc(Cl)c(Cl)c1
inactive: Potency [1] | outcome [2] | outcome [4] | outcome [17] | outcome [11] | outcome [18] | Potency [13] | Potency [14] | outcome [15]
active: Potency [9] 3.35 µM | Potency [10] 3.79 µM

N#Cc1ccc(C(c2ccc(C#N)cc2)n2cncn2)cc1
inactive: Potency [1] | outcome [2] | Potency [3] | outcome [4] | Potency [5] | outcome [17] | outcome [7] | outcome [8] | Potency [9] | Potency [10] | outcome [11] | outcome [12] | outcome [18] | Potency [13] | outcome [15] | Potency [19]

C=CCCCCCCCCO
inactive: Potency [1] | Potency [3] | Potency [5] | outcome [6] | Potency [9] | Potency [10] | outcome [11] | outcome [12] | outcome [18] | Potency [13] | outcome [15] | Potency [19]

C[C@@H]1CN(c2c(F)c(N)c3c(=O)c(C(=O)O)cn(C4CC4)c3c2F)C[C@H](C)N1
inactive: Potency [1] | outcome [2] | Potency [3] | outcome [16] | Potency [5] | outcome [17] | outcome [6] | outcome [7] | outcome [8] | Potency [9] | Potency [10] | outcome [11] | outcome [12] | outcome [18] | activity, negative = cytotoxicity [13] 2.26% [at 19 µM] | viability change, negative = cytotoxic [15] 1.46% [at 15.8 µM] | activation [19] -6.27% [at 15.8 µM]

CCC(=O)c1ccc2c(c1)N(CCCN(C)C)c1ccccc1S2
inactive: outcome [16] | outcome [17] | outcome [11] | outcome [12] | outcome [18] | Potency [13] | Potency [14]
active: Potency [1] 29.8 µM

Cc1ccc([N+](=O)[O-])c(N)c1
inactive: Potency [1] | outcome [2] | Potency [3] | outcome [4] | Potency [5] | outcome [6] | outcome [7] | outcome [8] | Potency [9] | Potency [10] | outcome [11] | outcome [18] | Potency [13] | Potency [14] | outcome [15]

CN1CCN(C2=Nc3ccccc3Oc3ccc(Cl)cc32)CC1
inactive: Potency [1] | outcome [4] | outcome [8] | Potency [9] | Potency [10] | outcome [11] | outcome [12] | outcome [18] | Potency [13] | Potency [14] | outcome [15]

COc1ccccc1N1CCN(CCCNc2cc(=O)n(C)c(=O)n2C)CC1
inactive: Potency [1] | outcome [2] | Potency [3] | outcome [4] | outcome [8] | Potency [9] | Potency [10] | outcome [11] | outcome [12] | outcome [18] | Potency [13] | outcome [15] | Potency [19]

CN(C)Cc1ccccc1
inactive: Potency [1] | outcome [2] | Potency [3] | outcome [4] | Potency [5] | outcome [7] | outcome [8] | Potency [9] | Potency [10] | outcome [11] | outcome [12] | outcome [18] | Potency [13] | outcome [15] | Potency [19]

CCOC(=O)c1cc(=O)c2c(OCC(COc3cccc4oc(C(=O)OCC)cc(=O)c34)OC(=O)[C@@H](N)CCCCN)cccc2o1
inactive: Potency [1] | outcome [2] | Potency [3] | outcome [16] | Potency [5] | outcome [17] | outcome [6] | outcome [7] | outcome [8] | Potency [9] | Potency [10] | outcome [11] | outcome [12] | outcome [18] | Potency [13] | outcome [15] | Potency [19]

CC(C)C(=O)OCC(C)(C)C(O)C(C)C (configuration not stated)
inactive: Potency [1] | outcome [2] | Potency [3] | Potency [5] | outcome [17] | outcome [6] | outcome [7] | outcome [8] | Potency [9] | Potency [10] | outcome [11] | Potency [13] | Potency [14] | Potency [19]

CCOc1ccc(NS(=O)(=O)c2ccc(N)cc2)nn1
inactive: Potency [1] | outcome [2] | Potency [3] | outcome [4] | Potency [5] | outcome [6] | Potency [9] | Potency [10] | outcome [11] | outcome [12] | Potency [13] | outcome [15] | Potency [19]

COC(=O)c1ccc(OC)cc1
inactive: Potency [1] | Potency [3] | outcome [16] | Potency [5] | outcome [17] | Potency [9] | Potency [10] | outcome [11] | outcome [12] | outcome [18] | Potency [13] | outcome [15] | Potency [19]

Cc1cn([C@@H]2O[C@H](CO)[C@@H](O)[C@@H]2F)c(=O)[nH]c1=O
inactive: Potency [1] | outcome [2] | Potency [3] | outcome [4] | outcome [7] | outcome [8] | Potency [9] | Potency [10] | outcome [11] | outcome [12] | outcome [18] | Potency [13] | outcome [15] | Potency [19]
